The results in this text go back to PubChem BioAssay AID588342 (National Center for Advancing Translational Sciences (NCATS), 2011).

Screen size: about 360,000 compounds; about 25,000 (6.9%) were called active. Another 9% or so got no clear call; they are omitted. The list comes from a sample in which actives are over-represented; it also holds similar structures and randomly drawn compounds. Unmarked numbers belong to inactive results. Calls follow the shape of the dose curve; as a rule, active = well fitted inhibition curve with a large enough effect; inconclusive = small, poorly fitted or top-dose-only effect; inactive = flat fitted curve, though single readings scatter.
Potency is read from the fitted curve at half-maximal effect.

Sequence of Luciferin 4-monooxygenase (Photinus pyralis) (P08659 whole entry, looked up): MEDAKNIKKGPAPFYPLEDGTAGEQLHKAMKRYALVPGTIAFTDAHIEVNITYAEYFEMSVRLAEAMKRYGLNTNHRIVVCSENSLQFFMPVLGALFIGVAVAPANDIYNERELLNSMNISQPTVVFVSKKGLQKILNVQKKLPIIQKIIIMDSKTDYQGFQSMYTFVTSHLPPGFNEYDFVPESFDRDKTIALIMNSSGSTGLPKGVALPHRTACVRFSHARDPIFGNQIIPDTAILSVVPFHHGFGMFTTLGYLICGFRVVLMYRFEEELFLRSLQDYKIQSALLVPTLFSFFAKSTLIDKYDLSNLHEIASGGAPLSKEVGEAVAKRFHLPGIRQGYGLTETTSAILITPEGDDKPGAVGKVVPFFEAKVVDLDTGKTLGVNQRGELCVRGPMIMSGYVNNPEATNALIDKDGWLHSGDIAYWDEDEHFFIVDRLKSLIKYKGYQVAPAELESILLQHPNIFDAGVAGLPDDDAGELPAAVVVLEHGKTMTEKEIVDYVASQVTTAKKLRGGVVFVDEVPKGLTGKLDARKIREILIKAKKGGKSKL

The test has as its target Luciferin 4-monooxygenase (Photinus pyralis) (UniProt P08659). Nature of the test: qHTS profiling assay for firefly luciferase inhibitor/activator using purifed enzyme and Km concentrations of substrates (counterscreen for miR-21 project). Also: nearly all actives have a fitted effect of over 55% in size.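 As to activity change, negative = inhibition: plate controls were vehicle for no effect and reference inhibitor for full effect.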 Particulars: purified FLuc, luminescence inhibition; series mostly up to 57.5 µM; activity change, negative = inhibition: at the top concentration. The gist of the method: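 Biochemical qHTS of compounds, final roughly 60 µM downward over six points, against 10 nM purified firefly luciferase using Km concentrations of substrates (10 uM D-luciferin, 10 uM ATP) in Tris acetate pH 7.5 buffer; luminescence output.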
In general terms: qHTS replaces the single test concentration by a dilution series.
On to `CCN(CCCNC(=O)c1cc(Nc2ccc(OC)cc2)nc2ccccc12)c1cccc(C)c1`, for which the “activity change, negative = inhibition” value was -6.29%.
On the same count and under the same terms, the result for `CCc1ccc(S(=O)(=O)Nc2cc3c(C(=O)OCc4ccccc4)c(C)oc3c3ccccc23)cc1` reads -0.765%.
As for `O=C(COc1ccc(Cl)cc1)N(Cc1ccco1)Cc1ccco1`, the “activity change, negative = inhibition” value is -19.8%.
On the same count and under the same terms, the result for `CCc1cnc2c(c1SCC(=O)c1ccccc1)c(=O)n(C)c(=O)n2C` reads 0.976%.
Same read-out and setting: to `CC(=O)CSc1nnc(CSc2ncccn2)n1C1CCCCC1` belongs -0.437%; to `COc1ccc(NC(=O)c2sc(N)nc2-c2ccccc2)cc1`, -6.15%.
Still for that read-out and setting: the result for `COc1ccc(OC)c(NC(=O)Cc2cccs2)c1` reads -4.29%.
In the case of `O=C(NCCOc1ccccc1)c1ccccc1`, the Potency was 4.78 µM (active).
As to `O=C(O)Cc1sc(-c2ccccc2)nc1-c1cccs1`, the Potency is 23.9 µM (active).
On the same count and under the same terms, to `COc1ccccc1NC(=O)c1ccc(C)s1` belongs 13.5 µM (active).
Turning to `COc1ccc(-c2cc3ccc(OCc4nn[nH]n4)cc3oc2=O)cc1`, the Potency was 1.69 µM (active).
On to `Cc1ccccc1C(=O)N(Cc1ccc(N(C)C)cc1)CC1CCCO1` (stereo unspecified), for which the “activity change, negative = inhibition” value was 0.652%.
On the same count and under the same terms, to `Cc1nc2ccc(C(=O)N3CCSCC3)cc2s1` belongs -1.24%; to `COC(=O)c1cc(NC(=O)CCc2c(C)nc3c4c(C)cc(C)nc4nn3c2C)cc(C(=O)OC)c1`, -4.62%.
With `COc1ccc(-n2cnnc2SCC(=O)Nc2cccc([N+](=O)[O-])c2)cc1`, the “activity change, negative = inhibition” value was -0.116%.
Same read-out and setting: the result for `O=S(=O)(c1ccc(Cl)cc1)c1nnn2c1nc(NC1CCCC1)c1sccc12` reads -14.4%; that for `CC(C)(CNC(=O)CNC(=O)C1CCCCC1)N1CCOCC1`, -0.324%.
Same read-out and setting: the result for `Cc1cc([N+](=O)[O-])c(-c2ccc(/C=N/n3cnnc3)o2)cc1Cl` reads 0.263%; that for `O=C(CCNS(=O)(=O)c1ccccc1)NCCCc1ccccc1`, -1.01%.
Take `C=CCN(C(=O)Nc1ccc2c(c1)nc(C)n2C)c1ccccc1`: the Potency is 15.1 µM (active).
Take `Cc1cc(C(=O)N/N=C/c2ccc(N3CCOCC3)cc2)c(C)o1`: the Potency was 13.5 µM (active).
On to `CN(C)c1ccc(N/C=C/C(=O)C(F)(F)F)cc1`, for which the Potency was 10.7 µM (active).
As for `O=c1cc(CSc2ncn[nH]2)[nH]c2ccc(F)cc12`, the “activity change, negative = inhibition” value is 7.8%.
Still for that read-out and setting: the result for `COc1ccccc1C(=O)Nc1c(C(=O)N(C)Cc2ccccc2)sc2nc(C)c(Cl)c(C)c12` reads 1.14%; that for `C[C@@H]1C[C@@H]2O[C@H]2/C=C\C=C\C(=O)Cc2c(Cl)c(O)cc(O)c2C(=O)O1`, -3.44%; that for `CCOc1cc(CN2CCN(C(=O)CC(C)C)CC2)ccc1OC`, -0.351%.
Still for that read-out and setting: the result for `CCC(C(=O)Nc1cccc(Cl)c1C)n1nc(-c2ccc(C)cc2)ccc1=O` (stereo unspecified) reads 3.5%.
Consider `O=C(CCc1nc(CN2CCN(S(=O)(=O)c3ccc(F)cc3)CC2)no1)N1CCCCC1`, for which the “activity change, negative = inhibition” value is -0.23%.
Still for that read-out and setting: the result for `COc1ccc(OC)c(NC(=O)CSc2nc3ccccc3nc2N2CCCCC2)c1` reads 6.02%; that for `CN(c1ccccc1)S(=O)(=O)c1cc(C(=O)Nc2nc3ccccc3[nH]2)ccc1Cl`, -20.5%.
With `Cc1ccc(Cl)cc1NC(=O)CSc1nccn1C`, the “activity change, negative = inhibition” value was -1.57%.
On the same count and under the same terms, to `CCN(CC(=O)Nc1ccc2c(c1)OCO2)S(=O)(=O)c1ccccc1` belongs -11.9%.
On to `Cc1ccc(Cl)cc1N1CCN(C(=O)c2cn(C)c3ccc(S(=O)(=O)N(C)C4CCCCC4)cc3c2=O)CC1`, for which the “activity change, negative = inhibition” value was -2.62%.
As to `Cc1ccc(C)c2sc(NC(=O)c3ccc(S(=O)(=O)N4CCCC4)cc3)nc12`, the “activity change, negative = inhibition” value is -4.28%.
Same read-out and setting: the result for `Cc1ccc(NC(=O)Cn2nnc3sc4c(c3c2=O)CCC(C)C4)cc1` (stereo unspecified) reads -7.12%; that for `O=C(NC1CC(=O)N(c2ccc(F)cc2)C1)C1CCCCC1` (stereo unspecified), 1.54%.
As for `CC(C)CC(=O)N/C(N)=N/c1nc2ccccc2s1`, the Potency is 0.953 µM (active).
For `Cc1ccc(C(=O)Nc2nc(N)n(-c3ccccc3)n2)cc1`, the Potency is 23.9 µM (active).
Same read-out and setting: to `O=C(O)C1CCN(C(=O)OCc2ccccc2)CC1` belongs 10.7 µM (active).
Regarding `C[C@@H]1O[C@@H](OC[C@H]2O[C@@H](Oc3c(-c4ccc(O)cc4)oc4cc(O)cc(O)c4c3=O)[C@H](O)[C@@H](O)[C@@H]2O)[C@H](O)[C@H](O)[C@H]1O`, the “activity change, negative = inhibition” value was 3.05%.
Still for that read-out and setting: to `O=C(CSCc1c(F)cccc1Cl)NCC1CCCO1` (stereo unspecified) belongs 2.11%; to `Cc1ccccc1-c1nc2cc(NC(=O)c3cccc(OCCC(C)C)c3)ccc2o1`, -3.07%; to `COc1ccc(N2CCN(S(=O)(=O)c3ccc4c(c3)N(C(C)=O)CCO4)CC2)cc1`, 1.92%.
As to `COC(=O)C1=C(c2ccccc2)c2ccccc2S(=O)(=O)N1CC(=O)Nc1ccccc1C(F)(F)F`, the “activity change, negative = inhibition” value was -1.53%.
Same read-out and setting: the result for `Cc1cc(C)cc(OCC(=O)Nc2ccc(N3CCOCC3)cc2N2CCOCC2)c1` reads 1.89%.
Regarding `C=CCNc1scc(-c2ccccc2)[n+]1CC=C`, the “activity change, negative = inhibition” value was -2.24%.
The same measure, in the same setting: to `Cc1ccc(Cn2c(=O)n(-c3ccc(C)cc3)c(=O)c3c2c2cc(C)ccc2n3C)cc1` belongs 0.879%.
In the case of `CC(C)c1ccc(Nc2nnc(SCC(=O)c3nnc(-c4ccccc4)o3)s2)cc1`, the Potency is 10.7 µM (active).
`CCOC(=O)c1c(NC(=O)CNC2CCCc3ccccc32)sc(C(N)=O)c1C` (stereo unspecified): the “activity change, negative = inhibition” value is -10.6%.
`CN(C)c1nc(N)nc(Cn2nnc(-c3ccc(C(F)(F)F)cc3)n2)n1`: the “activity change, negative = inhibition” value is -0.922%.
For `COc1ccc(C(=S)Nc2ccccc2)cc1`, the Potency was 13.5 µM (active).
